Like-named read-outs stand apart in the source and are kept apart here. The whole screen tested about 13,000 compounds, of which about 3,200 (25%) showed an effect of 50% or more. Some of the results follow.
Test system: P. falciparum stage V gametocytes
Set-up: BacTiter-Glo ATP luminescence viability of purified stage V gametocytes in 384-well plates, per cent inhibition versus DMSO

| SMILES | % Inhibition (48 h, 5 µM; inhibitor) [%] | % Inhibition (48 h, 5 µM, inhibitor) [%] |
| --- | --- | --- |
| CN(C)CCC(=O)c1ccccc1 [TCMDC-125532] | 42.07 |  |
| Cc1ccc(CC(C)NCC(O)c2cccc(C(F)(F)F)c2)cc1F (stereo not drawn) [TCMDC-131520] | 16.03 |  |
| O=C(c1ccco1)c1cn(CCOc2ccccc2)c2ccccc12 [TCMDC-124426] | -19.68 |  |
| COc1ccc(OCCn2cc(C(=O)c3ccco3)c3ccccc32)cc1 [TCMDC-124425] | 55.18 |  |
| Cc1ccc(CC(C)NCC(O)c2cccc(Cl)c2)cc1F (stereo not drawn) [TCMDC-131522] | 25.69 |  |
| CC[C@H]1CN2CCc3cc(OC)c(OC)cc3[C@@H]2C[C@@H]1C[C@H]1NCCc2c1cc(OC)c(O)c2I [TCMDC-131829] | 88.82 |  |
| CC[C@H]1CN2CCc3cc(OC)c(OC)cc3[C@@H]2C[C@@H]1C[C@H]1NCCc2c1cc(OC)c(OC)c2Br [TCMDC-131803] | 73.47 |  |
| CC[C@H]1CN2CCc3cc(OC)c(OC)cc3[C@@H]2C[C@@H]1C[C@H]1NCCc2c1cc(OC)c(O)c2Cl [TCMDC-131802] | 83.05 |  |
| COc1ccc(NC(=O)NCC2CCCN(CCCCCNC(=O)/C=C/c3ccc(Cl)c(Cl)c3)C2)c(OC)c1 (stereo not drawn) [TCMDC-139520] | -54.43 |  |
| Cc1ccc(CC(C)NC[C@H](O)c2cccc(Cl)c2)cc1 (stereo partly drawn) [TCMDC-131434] |  | 17.71 |
| Cc1ccc(CC(C)NCC(O)c2cccc([N+](=O)[O-])c2)cc1 (stereo not drawn) [TCMDC-131459] | 42.66 |  |
| CC(O)C1CCCCN1C(=O)c1cccc(-c2ccc(-c3nc4cc(F)ccc4[nH]3)cc2)c1 (stereo not drawn) [TCMDC-132337] | -4.748 |  |
| CC(Cc1ccc(C(C)(C)C)cc1)NCC(O)c1ccccc1 (stereo not drawn) [TCMDC-131461] | -2.665 |  |
| COc1cccc(CC(C)NCC(O)c2cccc(Cl)c2)c1 (stereo not drawn) [TCMDC-131508] | -2.665 |  |
| COc1ccc(CC(C)NCC(O)c2cccc(C(F)(F)F)c2)cc1 (stereo not drawn) [TCMDC-131471] | 20 |  |
| Cc1c(C(=O)N[C@@H](C)c2ccccc2)c2cc(O)c(Br)cc2n1C1CCCCC1 [TCMDC-135454] | -62.04 |  |
| COc1c(F)cc(CC(C)NCC(O)c2cccc(Cl)c2)cc1F (stereo not drawn) [TCMDC-131518] | 14.1 |  |
| N=c1c2c(n(Cc3ccc(Cl)cc3Cl)c3c1CCC3)CCCC2 [TCMDC-125310] | 74.48 |  |
| COc1ccc(NC(=S)NC(NC(=O)CF)C(Cl)(Cl)Cl)cc1[N+](=O)[O-] (stereo not drawn) [TCMDC-124240] | -10.17 |  |
| CCC1=C[C@@H]2CN(C1)Cc1c([nH]c3ccccc13)[C@@](C(=O)OC)(c1cc3c(cc1OC)N(C)[C@H]1[C@@](O)(C(=O)OC)[C@H](O)[C@]4(CC)C=CCN5CC[C@]31[C@@H]54)C2 [TCMDC-137769] | 33.28 |  |
| Cl.c1ccc2c(NCCCCCCCCCNc3c4ccccc4nc4ccccc34)c3ccccc3nc2c1 [TCMDC-124286] | 134.6 |  |

| SMILES | % Inhibition (48 h, 5 µM; inhibitor) [%] | % Inhibition (48 h, 5 µM, inhibitor) [%] |
| --- | --- | --- |
| Cl.c1ccc2c(NCCCCCCNc3c4ccccc4nc4ccccc34)c3ccccc3nc2c1 [TCMDC-124285] | 125.5 |  |
| C#CCN1CCC2=C(C1)c1c(O)cc(C(C)C(C)CCc3ccc(F)cc3)cc1OC2(C)C (stereo not drawn) [TCMDC-125707] | -44.99 |  |
| Cc1ccc(CC(C)NCC(O)c2cccc(C(F)(F)F)c2)cc1 (stereo not drawn) [TCMDC-131476] |  | 12.88 |
| COc1cc2c(cc1OC)CN(CCCCNC(=O)c1ccc(NC(=O)c3cc(Cl)cc(Cl)c3)cc1)CC2 [TCMDC-138217] | -10.96 |  |
| COc1ccc(CC(C)NCC(O)c2cccc(C(F)(F)F)c2)cc1F (stereo not drawn) [TCMDC-131490] | 18.55 |  |
| C=Cc1cc(OC)c2c(c1)c(=O)oc1c2cc(OC)c2c(O)ccc([C@H]3O[C@H]([C@H](C)O)[C@H](O)[C@H]3O)c21 [TCMDC-141972] | 49.56 |  |
| CC(=O)Nc1ccc(OCCN(CC(F)(F)F)c2ccc(C#N)cc2C(F)(F)F)cc1 [TCMDC-135848] | 17.4 |  |
| NC(N)=NC(=O)Nc1cc(Br)c(Cl)c(Br)c1 [TCMDC-137464] | 72.05 |  |
| CCC1(C)CC(CCNCc2ccccc2O)(c2ccc(F)cc2)CCO1 (stereo not drawn) [TCMDC-124006] | -8.682 |  |
| COc1ccc(CC(C)NCC(O)c2cccc(Cl)c2F)cc1 (stereo not drawn) [TCMDC-131488] | 21.97 |  |
| COc1cc(NC(=O)/C=C/c2cc3ccccc3n2C)ccc1OCCN(C(C)C)C(C)C [TCMDC-139900] | 118 |  |
| Cc1ccc(CC(C)NCC(O)c2cccc(C(F)(F)F)c2)cc1 (stereo not drawn) [TCMDC-131450] |  | 20.44 |
| Cc1ccc(CC(C)(C)NCC(O)c2cccc(C(F)(F)F)c2)cc1 (stereo not drawn) [TCMDC-131445] | -8.892 |  |
| CC[C@H]1CN2CC[C@H]1C[C@@H]2[C@@H](O)c1ccnc2ccccc12 [TCMDC-125880] | 69.34 |  |
| CCCN(CCC)CCOC(=O)C(OCC)(c1ccccc1)c1ccccc1 [TCMDC-131392] | -25.5 |  |
| COc1ccc2[nH]cc(C3=CCN(Cc4ccccc4)CC3)c2c1 [TCMDC-139048] | -90.48 |  |
| CC(Cc1ccc(SC(C)(C)C)cc1)NCC(O)c1cccc(Cl)c1 (stereo not drawn) [TCMDC-131492] | -3.8 |  |
| CC(C)N(C)C(=O)n1cnc(S(=O)(=O)C2CC3CCC2C3)n1 (stereo not drawn) [TCMDC-134379] | 65.83 |  |
| O=C(NC1CCC(CN2CCC(c3c[nH]c4ccccc34)CC2)CC1)C1(O)c2ccccc2-c2ccccc21 (stereo not drawn) [TCMDC-139901] | 25.48 |  |
| Cc1nc2ccccn2c1C1(O)C(=O)Nc2c(Cl)cc(Cl)cc21 (stereo not drawn) [TCMDC-124526] | 6.508 |  |
| COc1ccc(CC(C)NCC(O)c2ccc(Cl)c(Cl)c2)cc1 (stereo not drawn) [TCMDC-131514] | 0.9057 |  |
